Measured values: PubChem BioAssay

Test: growth suppression of yeast trafficking mutant, preliminary HTS, modulators of trafficking downstream of Golgi apparatus project, 1536-format plate, OD 615 nm (AID 637)
Details: yeast transport mutant growth, absorbance 615 nm, 18 h; stronger effect = higher value; in the data active = inhibition above about 30%; inactive = the rest

inhibition, inactive:
CCOc1ccc(CN2C(=O)c3ccccc3C2C(=O)NCc2cccnc2)cc1 (stereo not given) -3.02%, CCOc1ccccc1NC(=O)CN(c1ccc(C)cc1)S(=O)(=O)c1c(C)noc1C 5.56%, CCCOc1ccc([C@@H]2C3CN(C(=O)OCC)CC=C3C(C#N)=C(N)C2(C#N)C#N)cc1OC (stereo not given in full) 0%, COc1ccc(C2=NOC(C(=O)NCc3ccc(F)cc3)C2)cc1OC (stereo not given) 5.4%, COc1cc(C2CC(=O)NC3=C2C(=O)CC(C)(C)C3)ccc1O (stereo not given) -4.17%, CCOc1ccc2[nH]c(=O)c(CN(Cc3nnnn3CCc3ccccc3)CC3CCCO3)cc2c1 (stereo not given) -11.6%, Cc1cc(C)c2cc3c(ccn3C3OC[C@H](O)[C@H](O)[C@H]3O)cc2n1 (stereo not given in full) 1%, N[C@@H](Cc1ccccc1)c1nnc2sc(SCc3ccccc3)nn12 0.48%, CCC(C)NC(=O)C1(C)CCC(=O)N1Cc1ccccc1OC (stereo not given) 1.31%, Cc1cc(Nc2ccc(C(=O)O)cc2)n2nc(C)nc2n1 4.92%
